Measured values taken from the supplement of paper PMC13380429.

Test system: Vero E6 infected with SARS-CoV-2
Experiment: inhibition of SARS-CoV-2 cytopathic effect; higher = more antiviral protection, active = above 15
Settings: 48 h

Measured: inhibition of SARS-CoV-2 cytopathic effect

O=C1C=CC(=O)C2=C1C1c3ccccc3C2c2ccccc21
inactive: 1 nM 1.05% | 8.33 nM 0.78% | 100 nM -0.03% | 833.33 nM 2.43% | 10000 nM 5.57%

N=C(N)S/C=C\C(=O)O
inactive: 1 nM 1.98% | 8.33 nM 0.81% | 100 nM -2.6% | 833.33 nM -1.03% | 10000 nM -0.56%

CCNCC(O)c1cccc(O)c1 (stereo not given) [etilefrine]
inactive: 1 nM -0.51% | 8.33 nM 2.79% | 100 nM -0.96% | 833.33 nM -0.19% | 10000 nM 1.89%

CC(C)(C)C(=O)OCOC(=O)[C@@H]1N2C(=O)C[C@H]2S(=O)(=O)C1(C)C [sulbactam-pivoxil]
inactive: 1 nM -1.2% | 8.33 nM -4.28% | 100 nM -7.15% | 833.33 nM 5.91% | 10000 nM -2.18%

c1ccc(OCc2ccc(CCCN3CCOCC3)cc2)cc1 [fomocaine]
inactive: 1 nM 0.24% | 8.33 nM 1.88% | 100 nM 1.23% | 833.33 nM -0.27% | 10000 nM 3.83%

Cc1ncc(CO)c(C=O)c1O [pyridoxal]
inactive: 1 nM 4.33% | 8.33 nM 2.21% | 100 nM 0.26% | 833.33 nM -1.64% | 10000 nM 1.19%

O=C(CN1CCN(C(=O)c2ccco2)CC1)Nc1cc(C(F)(F)F)ccc1Cl
inactive: 1 nM 0.23% | 8.33 nM -4.63% | 100 nM -0.17% | 833.33 nM 1.03% | 10000 nM 5.23%

CO[C@@H]1COCC[C@@H]1N[C@@H]1CC[C@@](C(=O)N2CCc3ncc(C(F)(F)F)cc3C2)(C(C)C)C1
inactive: 1 nM 0.39% | 8.33 nM -0.35% | 100 nM 0.03% | 833.33 nM -0.05% | 10000 nM -5.58%

O=C(NCCCNc1nc(Nc2cccc(NC(=O)N3CCCC3)c2)ncc1I)c1cccs1
inactive: 1 nM -2.02% | 8.33 nM -0.75% | 100 nM 0.52% | 833.33 nM -5.21% | 10000 nM -23.3%

Cc1ccc2c(Br)cc(Br)c(OC(=O)c3ccccc3)c2n1 [broxaldine]
inactive: 1 nM 0.35% | 8.33 nM 0.53% | 100 nM 4.07% | 833.33 nM 5.01% | 10000 nM 11.5%

Nc1nc(N)c2nc(-c3cccc(O)c3)cnc2n1
inactive: 1 nM -0.93% | 8.33 nM -0.26% | 100 nM 0.04% | 833.33 nM -0.48% | 10000 nM -1.39%

COC1=C2C[C@@H](C)C[C@H](OC)[C@H](O)[C@@H](C)/C=C(\C)[C@H](OC(N)=O)[C@@H](OC)/C=C\C=C(/C)C(=O)NC(=CC1=O)C2=O [geldanamycin]
inactive: 1 nM 1.08% | 8.33 nM 2.06% | 100 nM 0.35% | 833.33 nM -3.32% | 10000 nM -4.4%

C[C@H]1NCc2cc(-c3ccc4c(=O)c(C(=O)O)cn(C5CC5)c4c3OC(F)F)ccc21 [garenoxacin]
inactive: 1 nM -4.16% | 8.33 nM -1.9% | 100 nM 1.67% | 833.33 nM 3.28% | 10000 nM 1.04%

CS(=O)(=O)n1cc2c(n1)CN([C@H]1CO[C@H](c3cc(F)ccc3F)[C@@H](N)C1)C2 [omarigliptin]
inactive: 1 nM -0.75% | 8.33 nM 1.81% | 100 nM 0.23% | 833.33 nM 1.96% | 10000 nM 0.42%

NS(=O)(=O)c1cc(C(=O)O)cc(N2CCCC2)c1Oc1ccccc1 [piretanide]
inactive: 1 nM 3.5% | 8.33 nM 5.18% | 100 nM 2.39% | 833.33 nM -2.57% | 10000 nM 1%

CCC(C)(C)C(=O)C(=O)N1CCC[C@H]1C(=O)OCCCc1cccnc1
inactive: 1 nM 0.46% | 8.33 nM 0.86% | 100 nM 1.28% | 833.33 nM -0.32% | 10000 nM 1.17%

Cc1ncc(C)n2nc([C@@H]3C[C@H]3c3nc4c5cccnc5ccn4c3C)nc12
inactive: 1 nM 0.4% | 8.33 nM 0.57% | 100 nM 0.67% | 833.33 nM -1.22% | 10000 nM 4.45%

Cc1cc(C(C#N)c2ccc(Cl)cc2)c(Cl)cc1NC(=O)c1cc(I)cc(I)c1O (stereo not given) [closantel]
inactive: 1 nM 0.26% | 8.33 nM 1.55% | 100 nM 1.07% | 833.33 nM 3.04% | 10000 nM 5.87%

O=C1OC2(c3ccc(O)cc3Oc3cc(O)ccc32)c2ccccc21 [fluorescein]
inactive: 1 nM -8.63% | 8.33 nM -9.87% | 100 nM -11.5% | 833.33 nM -5.06% | 10000 nM -7.22%

Clc1ccc(C(Cn2ccnc2)OCc2csc3c(Cl)cccc23)c(Cl)c1 (stereo not given) [sertaconazole]
inactive: 1 nM 0.24% | 8.33 nM 1.06% | 100 nM -0.32% | 833.33 nM 1.68% | 10000 nM -2.97%

CCNC1=Nc2ccc(Cl)cc2C(C)(c2ccccc2)O1 (stereo not given) [etifoxine]
inactive: 1 nM 2.81% | 8.33 nM 2.31% | 100 nM 0.13% | 833.33 nM 2.41% | 10000 nM -2.7%
